A selection: hits, their analogues and other compounds. The true share with any hit is near 3.1%.
PAFAH1B2 inh: blocks human PAF acetylhydrolase 1b catalytic subunit 2; P68402; recombinant PAFAH1B2, FP-rhodamine activity probe, fluorescence polarization; inhibition, % at 3.39 µM; 340,000 tested, 1.2% active; AID 492953;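 active = inhibition above the mean of all tested compounds plus 3 SD, cut at about 24% in these data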;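 also: 0% = enzyme with DMSO and 100% = wells lacking PAFAH1B2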
Target sequence (P68402 whole entry, looked up): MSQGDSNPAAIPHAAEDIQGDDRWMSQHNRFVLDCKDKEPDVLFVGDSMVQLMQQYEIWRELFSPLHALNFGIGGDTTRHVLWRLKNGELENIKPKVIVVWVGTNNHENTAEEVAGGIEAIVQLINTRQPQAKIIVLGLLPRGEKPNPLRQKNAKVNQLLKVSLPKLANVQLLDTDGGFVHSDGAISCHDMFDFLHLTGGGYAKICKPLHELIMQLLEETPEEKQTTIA
PAFAH2 FP inh: inhibitors of human PAFAH2 | Q99487 | recombinant PAFAH2, FP-rhodamine activity probe, fluorescence polarization | inhibition, % at 3.39 µM | 340,000 tested, 0.99% active | AID 492956;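 active = inhibition above the mean over all tested compounds plus 3 SD, cut at about 30% in these data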;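 also: inhibitors block probe labeling of enzyme so polarization drops; 0% = enzyme with DMSO and 100% = wells lacking PAFAH2 protein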
eLon inh: inhibits E. coli Lon protease; inhibition, % at 7.94 µM; P0A9M0; 360,000 tested, 0.42% active; purified E. coli Lon protease, fluorescence polarization; in the data active = inhibition above about 13%, passing the limit was not always enough;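 also: 0% = enzyme with probe and DMSO and 100% = no enzyme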
pPAFAH inh: inhibitors of human plasma PAF acetylhydrolase (pPAFAH) | recombinant pPAFAH, FP-rhodamine probe fluorescence polarization | inhibition, % at 3.39 µM | 330,000 tested, 1.5% active | Q13093;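 active = inhibition above the mean inhibition across the screen plus 3 SD, cut at about 25% in these data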;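 also: inhibitors block binding of the rhodamine activity-based probe so polarization drops; 0% = enzyme with DMSO and 100% = wells lacking pPAFAH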
PAFAH1B3 FP inh: blocks human PAF acetylhydrolase 1B catalytic subunit 3 | recombinant PAFAH1B3, FP-rhodamine probe, fluorescence polarization | inhibition, % at 3.39 µM | 340,000 tested, 0.28% active | AID 492972;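 active = inhibition above the screen-wide average of all tested compounds plus 3 SD, cut at about 25% in these data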;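 also: 0% = enzyme with DMSO only and 100% = wells lacking PAFAH1B3 protein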
Target sequence (Q15102 whole entry, looked up): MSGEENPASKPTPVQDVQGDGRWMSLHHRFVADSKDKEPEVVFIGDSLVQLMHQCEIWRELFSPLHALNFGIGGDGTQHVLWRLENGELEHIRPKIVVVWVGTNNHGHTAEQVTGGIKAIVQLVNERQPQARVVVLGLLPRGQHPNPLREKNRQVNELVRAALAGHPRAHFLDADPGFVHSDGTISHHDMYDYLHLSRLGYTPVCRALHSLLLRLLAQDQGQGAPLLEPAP
Rin1 Abl inh: human Rin1-Abl interaction inhibition; P00519+Q13671; TR-FRET Rin1/Abl binding, biochemical; inhibition, % at 7.35 µM; 360,000 tested, 0.4% active; AID 588664; in the data active = inhibition above about 5%, passing the limit was not always enough
Rin1 Abl conf: confirmation of inhibitors of human Rin1-Abl interaction; TR-FRET Rin1-Abl binding, purified proteins; inhibition, % at 7.35 µM; shares compounds with Rin1 Abl inh; 1,300 tested, 49% active
GFP quencher: counter-screen for Rin1-Abl inhibitors: GFP fluorescence quenchers | shares compounds with Rin1 Abl inh | inhibitors/quenchers counterscreen | inhibition, % at 6.75 µM | 1,300 tested, 8.5% active | AID 602125;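 also: ABL1-eGFP fusion protein alone without its partner RIN1-SBP; 0% = protein with vehicle and 100% = wells lacking protein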
GFP quench dose: GFP fluorescence interference dose response | shares compounds with Rin1 Abl inh | GFP fluorescence interference/quenching counterscreen | IC50, µM | 230 tested, under 10 active; call rule not given here;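 also: ABL1-eGFP fusion protein alone without its RIN1 binding partner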
The depositor's hits bear a star; nt = no result shown. Rule as the data show it, unless noted: active = inhibition above about 6.5%; inactive = the rest.

SMILES	PAFAH1B2 inh	PAFAH2 FP inh	eLon inh	pPAFAH inh	PAFAH1B3 FP inh	Rin1 Abl inh	Rin1 Abl conf	GFP quencher	others
O=C(c1ccc(OC2CCN(C/C=C/c3ccccc3)CC2)cc1)N1CCCCC1	8	3	-4	5	-3	6.3*	0	0
O=C(O)c1cscc1-c1cccc2ccccc12	nt	nt	-8	nt	nt	-2	nt	nt
Clc1ccccc1C1Nc2cccc3cccc(c23)N1	0	7	-7	12	9	4	nt	nt
O=C(Nc1nc(-c2cc(Cl)sc2Cl)cs1)c1ccc(Br)s1	-7	-4	4	6	-5	6.0*	-1	0
COC(=O)c1c(C)nc(C)c2c(=O)oc3ccccc3c12	2	6	5	0	4	15*	38*	-1	GFP quench dose=>68
CC(=O)c1ccc(NC(=O)C2(S(=O)(=O)c3ccccc3)CC2)cc1	-2	1	-1	2	4	10*	-2	-1
CN(CCc1ccccc1)C(=O)c1ccc(NC(=O)Cc2ccc(NC(=O)C3CCN(S(=O)(=O)c4cccc([N+](=O)[O-])c4)CC3)cc2)cc1	-11	-27	-3	nt	-13	0	nt	nt
Cc1ccc(N=C(NO)c2nonc2N)c(C)c1	-4	-4	1	0	1	-2	nt	nt
CCc1ccc(/C=C2\SC(=S)N(CCCC(=O)N3CCCC3)C2=O)cc1	nt	nt	9	nt	nt	3	nt	nt
CN(C)C(=O)CCc1ccc2c3c([nH]c2c1)[C@]1(C)[C@@H](C(=O)N2CCCCC2)C[C@H](CC(=O)NCCN2CCOCC2)C(=O)N1CC3	-1	1	-7	-6	8	-3	nt	nt
O=C(Cn1cc(COc2ccccc2[N+](=O)[O-])nn1)c1ccc(O)cc1	2	-7	-4	nt	13	7.7*	-1	2
Cc1ccc(C)c(N(CC(=O)NC2CCCC2)C(=O)c2csnn2)c1	3	-3	6	-7	0	2	nt	nt
O=C(NNC(=O)c1ccc(Br)s1)c1csc(N2CCOCC2)n1	6	15	4	8	8	4	nt	nt
CCCCn1c(SCC2CCCO2)nc2cc(S(N)(=O)=O)ccc21 (configuration not stated)	0	-3	-1	1	3	5.9*	0	-1
Cc1ccc(C2=C(c3ccc([N+](=O)[O-])cc3)C(=O)OC2)cc1C	3	2	-7	5	7	2	nt	nt
CC(C)(C)OC(=O)N1CCC(c2c(C(=O)N3CCN(C(=O)c4ccco4)CC3)cnn2-c2ccc(F)cc2F)CC1	-3	8	9	-1	2	4	nt	nt
CCCNc1c(NS(=O)(=O)c2ccc(OC)c(OC)c2)c(=O)oc2ccccc12	1	0	6	-1	0	-2	nt	nt
CCC(C(N)=O)N1C(=O)C2C3CCC(C3)C2C1=O (configuration not stated)	nt	nt	-9	nt	nt	3	nt	nt
O=C(O)c1cccc(NC2=C(N3CCOCC3)C(=O)c3ccccc3C2=O)c1	5	18	4	-3	24	7.2*	-7	-1
CCOc1ccccc1N(C(=O)c1snc(C(N)=O)c1N)C(C(=O)NCc1ccccc1)c1ccc(O)cc1 (configuration not stated)	2	-3	-3	nt	-4	15*	26*	1	GFP quench dose=>68
NC(=O)COc1ccc(-n2cnnn2)cc1	6	2	1	0	2	1	nt	nt
COC(=O)C1=C(C)N(C)C(=O)NC1c1cc2c(cc1[N+](=O)[O-])OCO2 (configuration not stated)	15	-14	0	16	5	15*	11*	2
Cc1ccc(C(=O)NC(=S)N2CCN(c3cc(C)ccc3C)CC2)cc1	3	-6	-1	3	4	-2	nt	nt
CCn1c(SCC(=O)Nc2oc(-c3ccccc3)c(-c3ccccc3)c2C#N)nnc1-c1ccncc1	23	9	-7	9	1	4	nt	nt
O=C(CSc1nc2ccccc2c(=O)[nH]1)Nc1ccc(S(=O)(=O)N2CCCC2)cc1	8	1	2	2	3	8.9*	5	2
SMILES	PAFAH1B2 inh	PAFAH2 FP inh	eLon inh	pPAFAH inh	PAFAH1B3 FP inh	Rin1 Abl inh	Rin1 Abl conf	GFP quencher	others
CC1CCCC(C)N1C(=O)COC(=O)c1cc(F)c(F)cc1Cl (configuration not stated)	5	9	0	-3	12	1	nt	nt
O=C(Nc1cccc(-c2nnc(-c3ccco3)o2)c1)c1ccccc1	nt	nt	-2	-2	nt	10*	-2	-2
Cc1cc2oc(=O)cc(-c3ccccc3)c2c(C)c1-c1ccc(O)cc1	-1	-6	-7	2	7	0	nt	nt
CN(C)c1cccc(CNC(=O)c2ccc3nc([C@@H]4O[C@H](CO)[C@H](O)[C@H](O)[C@H]4O)[nH]c3c2)c1	nt	nt	-15	nt	nt	14*	-1	-1
COc1ccc(NC(=O)CN(C)C(=O)c2ccc3c(c2)CC(c2ccccc2)OC3=O)cc1 (configuration not stated)	nt	nt	-1	nt	nt	8.1*	-2	0
COc1cccc(N2CCN(S(=O)(=O)c3ccc4ccccc4c3)CC2)c1	5	3	3	nt	4	3	nt	nt
CN1C(=O)C(Cl)(Cl)C(=O)c2ccccc21	-2	1	-2	nt	6	18*	11*	2
CCN(CC)CCNC(=O)CNC(=O)c1nn(-c2ccc(OC)c(OC)c2)c(=O)c2ccccc12	-2	-4	-5	3	6	2	nt	nt
Cc1ccc2nc(-c3ccco3)c(CC3CCCCC3)n2c1	nt	nt	-7	nt	nt	4	nt	nt
CC(=O)c1cccc(OCc2cc(C(=O)N3CCC(N4CCCCC4)CC3)no2)c1	-1	0	-13	4	-2	9.9*	6	0

Bioassay records: PubChem, The Scripps Research Institute Molecular Screening Center
